This note sets out measurements from PubChem BioAssay AID743131 (Broad Institute, 2013).

Molecules are shown by their SMILES. Results with a measured potency or affinity are listed apart. Results filed as inconclusive are left out. Active and inactive are the calls of the source.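 The calls were made as follows: active = cell viability loss with a fitted half-maximal concentration at or below twice the top valid dose; inconclusive = flat curve losing 30 to 70% viability, or a poor fit; inactive = the rest.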

The nature of this test: HEK293 cell cytotoxicity, dose response, cytotoxicity control, ATP luminescence, dry powder, set 3 (AID 743131).

As to `CCOC(=O)c1c(-c2ccc(C(C)(C)C)cc2)csc1NC(=O)CN1CCN(C)CC1`, the call was inactive.

Turning to `Cc1ccc(OCCn2c(SCCO)nc3ccccc32)c(C(C)C)c1`, the call was inactive.

On to `CCOC(=O)c1c(-c2ccc(F)cc2)csc1NC(=O)CN1CCN(C)CC1`, for which the outcome was inactive.

As to `Cc1ccc(OCCn2cnc3ccccc32)cc1`, the compound was classed as inactive.

As for `CCOc1ccc(OCCn2c(=S)[nH]c3ccccc32)cc1`, the call was inactive.

For the compound `S=c1[nH]c2ccccc2n1CCOc1ccccc1`, the result was inactive.

`CCOC(=O)c1c(-c2ccc(OC)cc2)csc1NC(=O)CN(C)CC(=O)N(C)C`: the result was inactive.

As for `Fc1ccccc1OCCn1c(=S)[nH]c2ccccc21`, the outcome was inactive.

With `COC(=O)C1=C(C)N(Cc2ccc(Cl)cc2)C(=S)NC1c1ccc(Br)cc1` (stereo not given), the compound was classed as inactive.

Take `Cc1ccc(OCCn2c(=S)[nH]c3ccccc32)cc1`: the result was inactive.

With `COC(=O)C1=C(C)N(Cc2ccc(F)cc2)C(=S)NC1c1cccc(F)c1` (stereo not given), the call was inactive.

As to `COC(=O)C1=C(C)N(Cc2ccc(Br)cc2)C(=S)NC1c1ccc(OC)cc1` (stereo not given), the outcome was inactive.

Regarding `O=c1[nH]c2ccccc2n1CCOc1ccccc1`, the compound was classed as inactive.

As for `S=c1[nH]c2cccc(Cl)c2n1CCOc1ccccc1`, the result was inactive.

On to `S=c1[nH]c2ccccc2n1CCOc1ccc(Cl)cc1`, for which the call was inactive.

Regarding `Cc1ccc(OCCn2c(C)nc3ccccc32)cc1`, the call was inactive.

`Fc1cccc2c1[nH]c(=S)n2CCOc1ccccc1`: the compound was called inactive.

As for `Cc1ccc2c(c1)[nH]c(=S)n2CCOc1ccccc1`, the outcome was inactive.

On to `COC(=O)C1=C(C)N(Cc2ccc(Br)cc2)C(=S)NC1c1ccc(F)cc1` (stereo not given), for which the compound was classed as inactive.

Regarding `CCOC(=O)c1c(-c2ccc(F)cc2)csc1NC(=O)CN1CCN(CC)CC1`, the compound was called inactive.
